Data as given in PubChem BioAssay AID1159580 (chemical genetic matrix, 2015).
Out of some 5,500 compounds screened, about 2,000 (36%) were called active. Inconclusive results (about 18%) are left out. Cut-off read from the data, not from the text of the source: active = normalized growth mostly below about 0.91 (no sharp cut-off); inconclusive = no clear call, values can overlap the other calls; inactive = mostly above about 0.92. This is one part of the list.

Test: chemical genetic growth profiling, strain panel (AID 1159580);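 note: tested at 20 µM; growth read once vehicle control cultures reached saturation at 30 °C; 1 = growth at the plate median or of vehicle wells; lower values mean less growth of the strain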
Conditions: S. cerevisiae deletion strains, growth OD
[1] = locus YHR030C, strain SLT2, stronger effect = lower value
[2] = locus YHR079C, strain IRE1, stronger effect = lower value
[3] = locus YJL095W, strain BCK1, stronger effect = lower value
[4] = locus YJR066W, strain TOR1, stronger effect = lower value
[5] = locus YLR113W, strain HOG1, stronger effect = lower value
[6] = locus YNL183C, strain NPR1, stronger effect = lower value
[7] = locus YOR231W, strain MKK1, stronger effect = lower value
[8] = locus YPL256C, strain CLN2, stronger effect = lower value

Measured: normalized growth

C=C[C@@]1(C)CC(=O)[C@@]2(O)[C@](C)(O1)[C@@H](O)[C@@H](O)C1C(C)(C)CC[C@H](O)[C@@]12C (stereo partly specified)
inactive: [1] 0.962 | [2] 0.971 | [3] 0.989 | [4] 0.957 | [5] 0.992 | [6] 0.995 | [7] 0.992 | [8] 0.976

O=C1OC(CN2CCOCC2)CN1/N=C\c1ccc([N+](=O)[O-])o1 (stereo unspecified)
inactive: [1] 0.93 | [2] 0.948 | [3] 0.952 | [4] 0.844 | [5] 1.03 | [6] 0.856 | [7] 0.931 | [8] 0.961
